PRC2 inh: EZH2/PRC2 methyltransferase inhibitors, primary screen, biochemical, DELFIA time-resolved fluorescence, single point | Histone-lysine N-methyltransferase EZH2 (Homo sapiens), Q15910 | PRC2 H3K27 methylation, DELFIA TRF, 1 h | inhibition, % at 12.5 µM | 57,000 tested, 0.35% active | AID 651548, 2012;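 active means mean inhibition of replicates at least 50% and every single replicate also reaching 50%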;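 further: dimethyl H3K27 on biotinylated H3 21-44 peptide detected by antibody; plate controls were median neutral control wells for no effect and median positive control wells for full effect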
Target sequence (Q15910 whole entry, looked up): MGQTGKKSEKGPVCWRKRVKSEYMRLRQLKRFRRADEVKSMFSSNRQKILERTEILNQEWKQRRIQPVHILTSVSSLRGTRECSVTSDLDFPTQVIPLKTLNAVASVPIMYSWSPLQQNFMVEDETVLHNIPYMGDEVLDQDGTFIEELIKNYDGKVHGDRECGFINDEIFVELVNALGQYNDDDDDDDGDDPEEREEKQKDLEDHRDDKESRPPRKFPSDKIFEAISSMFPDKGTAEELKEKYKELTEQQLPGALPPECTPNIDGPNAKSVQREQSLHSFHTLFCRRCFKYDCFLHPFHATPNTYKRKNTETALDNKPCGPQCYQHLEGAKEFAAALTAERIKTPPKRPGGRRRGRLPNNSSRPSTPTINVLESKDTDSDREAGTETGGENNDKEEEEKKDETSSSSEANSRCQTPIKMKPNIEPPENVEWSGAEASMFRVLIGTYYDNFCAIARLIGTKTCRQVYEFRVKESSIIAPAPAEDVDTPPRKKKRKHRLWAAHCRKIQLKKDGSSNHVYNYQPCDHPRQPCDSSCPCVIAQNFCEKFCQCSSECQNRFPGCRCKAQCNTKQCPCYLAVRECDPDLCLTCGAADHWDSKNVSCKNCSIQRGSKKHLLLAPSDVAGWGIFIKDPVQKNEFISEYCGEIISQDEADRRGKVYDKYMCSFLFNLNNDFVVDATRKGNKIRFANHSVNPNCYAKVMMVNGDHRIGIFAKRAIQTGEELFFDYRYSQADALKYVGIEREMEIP
* hit, by the source's call. Shown is part of a subset that was picked to be rich in hits.

SMILES | PRC2 inh
Cc1nc(SCC(=O)Nc2ccccc2[N+](=O)[O-])c2c(C)c(C)sc2n1 | -4
O=C(O)CC(Cc1ccc(Cl)cc1)C(=O)Nc1ccccc1I (configuration not stated) | -9
CN(C)c1ccc(/C=N/NC(=O)c2ccc(C(=O)NO)cc2)cc1 | -19
CO[C@@H](CN(C)S(=O)(=O)c1ccc(C)cc1)[C@@H](C)CN(Cc1ccccc1Cl)[C@H](C)CO | 51*
Cc1cc(C(F)(F)F)nc(SCc2cccc(C(=O)O)c2)n1 | -7
COC(=O)CCCCCCC(=O)N/N=C/c1cc(OC)ccc1Br | 7
Cc1ccc(C(C)C)c(OC(=O)CS(=O)c2ccc(C(F)(F)F)cc2[N+](=O)[O-])c1 (configuration not stated) | -22
CS(=O)(=O)N(CC(=O)Nc1ccc(Cl)c(Cl)c1)c1cc(Cl)cc(Cl)c1 | 5
O=C(Nc1ccc(S(=O)(=O)NCC2CCCO2)cc1)c1cc(-c2ccccc2)nc2ccccc12 (configuration not stated) | -11
C[C@@H]1CN([C@H](C)CO)S(=O)(=O)c2ccc(C3=CCCC3)cc2O[C@@H]1CN(C)C(=O)CC1CC1 | 15
COCc1cc(O)c(O)c(O)c1-c1c(COC)cc(O)c(O)c1O | 88*
COc1ccc(C)cc1NC(=O)CNS(=O)(=O)c1cc(Cl)ccc1Cl | 1
CC(C)=CCN[C@H](CO)c1ccccc1 | 2
COc1ccc(CCNS(=O)(=O)c2cc(C)ccc2OC)cc1 | -1
Cc1nn(C(C)C(=O)Nc2ccc(F)c(Cl)c2)c(C)c1[N+](=O)[O-] (configuration not stated) | -4
Cc1cc(C)nc(SCC(=O)c2ccc(Oc3ccccc3)cc2)n1 | 57*
COC(=O)[C@H](Cc1ccc(N=[N+]=[N-])cc1)N1CC(/C=C/[C@@H](O)Cc2ccccc2)=C[C@@H](C2CC2)O1 | 0
N#Cc1ccccc1NC(=O)CS(=O)(=O)Cc1ccccc1 | -1
COc1cc(O)c2c(=O)c(OC)c(-c3cc(O)c(OC)c(OC)c3)oc2c1 | -17
C[C@H]1CN([C@@H](C)CO)S(=O)(=O)c2ccc(C3=CCCCC3)cc2O[C@H]1CN(C)Cc1cccc(C(=O)O)c1 | 17
CCN(CC)C(=O)c1ccc(Nc2nnc(-c3ccc(C)c(S(N)(=O)=O)c3)c3ccccc23)cc1 | -2
CC(C)(Sc1ccc(CCN(CCCCC2CCCCC2)C(=O)NC2CCCCC2)cc1)C(=O)O | 86*
COc1ccc(-c2cc(-c3cccs3)nc(SC(C(=O)O)c3ccccc3)c2C#N)cc1 (configuration not stated) | 72*
CCN(CC(=O)Nc1cccc(OC)c1)S(=O)(=O)c1ccc(C)cc1 | 6
O=C(CCCCCC(=O)N/N=C/c1cccc(Br)c1)NO | 11
SMILES | PRC2 inh
O=C(CCn1cnc2ccccc2c1=O)Nc1ccc(F)c(C(F)(F)F)c1 | -4
Oc1ccc(CCCCC(CCc2ccc(O)cc2)O[C@@H]2OC[C@@H](O)[C@H](O)[C@H]2O)cc1 (some centres not stated) | 11
CN(C)/C=C/C=C1C(=O)CCCC1=O | 54*
C[C@H]1CN([C@@H](C)CO)S(=O)(=O)c2ccc(C3=CCCCC3)cc2O[C@H]1CN(C)Cc1ccccc1 | 56*
COc1ccc(C(=O)Nc2ccc3nc(SCC(=O)Nc4ccccc4F)sc3c2)cc1OC | -17
O=c1ccc2ccc(Oc3ncnc4scc(-c5ccc(F)cc5)c34)cc2o1 | 2
C[C@H]1CN([C@@H](C)CO)S(=O)(=O)c2ccc(C3=CCCCC3)cc2O[C@@H]1CN(C)Cc1cccc(C(=O)O)c1 | 44
N#Cc1c(SCC(=O)Nc2c(Cl)cccc2Cl)nc2c(c1-c1cccnc1)CCC2 | -2
CC1OC(Oc2cc(O)c3c(=O)cc(-c4ccc(O)cc4)oc3c2C2OC(CO)C(O)C(O)C2O)C(O)C(O)C1O (configuration not stated) | 2
CC(C)(c1ccc(NS(=O)(=O)C(F)(F)F)cc1)c1ccc(C(C)(C)c2cccc(NS(=O)(=O)C(F)(F)F)c2)cc1 | 52*
COC(=O)C1=COC(O[C@@H]2O[C@H](CO)[C@@H](O)[C@H](O)[C@H]2O)[C@H]2[C@@H]1[C@H](OC(=O)CCc1ccc(O)cc1)C[C@]2(C)O (some centres not stated) | 2
N#Cc1c(C(F)(F)F)cc(-c2cccs2)nc1SCC(O)COc1ccc(Cl)cc1 (configuration not stated) | 15
C=C1C2=C(O[C@H](/C(C)=C/C(C)CC(C)CC)[C@@H](O)[C@@H]2O)C(=O)N1OC (some centres not stated) | -6
C[C@@H]1CN([C@H](C)CO)S(=O)(=O)c2ccc(/C=C/c3ccccc3)cc2O[C@@H]1CN(C)Cc1ccc(C(=O)O)cc1 | 19
COc1ccc(/C=N/NC(=O)c2ccc(C(=O)NO)cc2)c(OC)c1 | -1
CCOC(=O)c1c(-c2ccc(C)cc2)csc1NC(=O)c1cccc(OC(C)=O)c1 | 1
